The values below come from PubChem BioAssay (NCATS).

Inconclusive results are not listed. Calls of active or inactive are those of the source. Unless noted, calls follow the shape of the dose curve; as a rule, active = well fitted curve in the direction sought with a large enough effect; inconclusive = small, poorly fitted or top-dose-only effect, or another doubt; inactive = no such curve, though single readings can be large; an effect the other way counts as inactive or inconclusive.

For assay [1], the target named is Calcium and integrin-binding protein 1 (Homo sapiens) (UniProt Q99828). Put plainly: Primary qHTS for Identification of Calcium Integrin Binding Protein 1 (CIB1) Competitor (AID 1508620).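 Also: GST tagged CIB1 binding a fluorescein labelled alphaIIb integrin peptide tracer; top concentration of the series differs between compounds.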 Put shortly: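 CIB1-GST (1 uM final) and compound incubated 15 min at room temperature before adding FITC-alphaIIb peptide tracer (100 nM final). Competition for binding read by fluorescence polarization (ex 480, em 540) after another 15 min at room temperature.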
A general note: In qHTS, concentration-response curves come from the screen itself.

Assay [2] can be described thus: Primary qHTS for small molecule stabilizers of the endoplasmic reticulum resident proteome: Secreted ER Calcium Modulated Protein (SERCaMP) assay (AID 1508630). Put shortly:
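The SH-SY5Y reporter protocol was run at 3 concentrations up to 38.3 uM (primary) or 11 concentrations (follow-up): 16 h compound, 100 nM thapsigargin for 4 h, then extracellular luciferase luminescence.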

Assay [3] concerns the target Cytochrome P450 2D6 (Homo sapiens) (UniProt P10635). Put plainly: Cytochrome P450 family 2 subfamily D member 6 (CYP2D6) small molecule antagonists: luciferase biochemical (cell-free) qHTS assay (AID 1645840; active = well fitted curve in the direction sought with a large enough effect in the repeat runs; an effect the other way counts as inactive or inconclusive; also: nearly all actives have a fitted effect of over 55% in size; also: potency is read from the fitted curve at half-maximal effect). A digest of the protocol:
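P450-Glo CYP2D6 system: proluciferin substrate converted by enzyme to luciferin, read by luminescence proportional to activity. Enzyme-substrate mix with compound 10 min at room temperature, then NADPH regeneration 1 h before detection reagent.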

The nature of assay [4]: A High-Content qHTS Against Drug Library for the Identification of Small Molecules that Inhibit DYT1 Early Onset Primary Dystonia-Associated Cell Pathology (AID 1645839; calls by dose curve; also: series mostly up to about 46 µM). Put shortly: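 High-content imaging quantified EGFP-TorsinA mislocalization in HEK293-derived cells inducibly expressing DYT1 mutant torsinA, after 48 h exposure to compound given together with tetracycline induction. Cell count served as a toxicity channel alongside %pathology.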

Sequence of Cytochrome P450 2D6 (Homo sapiens) (P10635 whole entry, looked up): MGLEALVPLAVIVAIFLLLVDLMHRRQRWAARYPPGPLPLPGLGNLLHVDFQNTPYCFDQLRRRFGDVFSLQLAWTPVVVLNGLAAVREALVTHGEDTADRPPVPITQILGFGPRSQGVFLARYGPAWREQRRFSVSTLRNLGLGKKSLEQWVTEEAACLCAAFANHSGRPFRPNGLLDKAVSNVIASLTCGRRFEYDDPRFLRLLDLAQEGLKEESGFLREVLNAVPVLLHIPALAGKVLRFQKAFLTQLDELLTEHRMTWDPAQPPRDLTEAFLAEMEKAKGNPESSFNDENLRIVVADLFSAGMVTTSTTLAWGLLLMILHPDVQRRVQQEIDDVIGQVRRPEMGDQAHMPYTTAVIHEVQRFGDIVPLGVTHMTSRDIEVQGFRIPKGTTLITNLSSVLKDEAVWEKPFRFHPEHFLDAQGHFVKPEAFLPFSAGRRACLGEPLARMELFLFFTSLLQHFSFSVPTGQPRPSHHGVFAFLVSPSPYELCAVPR
Sequence of Calcium and integrin-binding protein 1 (Homo sapiens) (Q99828 whole entry, looked up): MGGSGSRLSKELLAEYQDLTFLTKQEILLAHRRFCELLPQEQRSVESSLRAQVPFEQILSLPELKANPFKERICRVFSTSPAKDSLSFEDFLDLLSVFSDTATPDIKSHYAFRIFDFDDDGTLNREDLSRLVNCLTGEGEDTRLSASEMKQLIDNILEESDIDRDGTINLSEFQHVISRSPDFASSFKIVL

On to `CC(C)(C)NC(=O)Nc1cccc(Nc2ncc(F)c(NC(C)(C)CO)n2)c1`, for which the Potency entry in assay [1] and in assay [2] was “inactive” each time.
With `CC=C(C)C(=O)O[C@H]1C(C)=C[C@]23C(=O)[C@@H](C=C(CO)[C@@H](O)[C@]12O)[C@H]1[C@@H](C[C@H]3C)C1(C)C`, the Potency result in assay [1] and in assay [2] was “inactive” in each case.
On to `CCOc1ccc(Nc2nc(-c3c(C)nc4ccccn34)cs2)cc1`, for which the Potency result in assay [1] and in assay [2] was “inactive” throughout. In assay [3], the Potency was 15.1 µM (active).
Regarding `O=c1[nH]cnc2c1ncn2[C@H]1CC[C@@H](CO)O1`, the Potency entry in assay [1], in assay [2] and in assay [4] was “inactive” each time.
In the case of `CC(=O)N(C)C1(c2ccccc2)CCN(CCC[C@]2(c3ccc(Cl)c(Cl)c3)CCCN(C(=O)c3ccccc3)C2)CC1`, the Potency result in assay [1] and in assay [2] was “inactive” each time.
For the molecule `O=C(Nc1ccccc1Br)N[C@@H]1CCN(c2ccc(C(F)(F)F)cn2)C1`, the Potency result in assay [1] and in assay [2] was “inactive” throughout. In addition, the Potency in assay [3] was 15.1 µM (active).
With `NS(=O)(=O)c1ccc(NC2=CC(=O)c3ccccc3C2=O)cc1`, the Potency result in assay [1] and in assay [2] was “inactive” in each case.
`CC1(C)O[C@H]2C[C@@H]3[C@H]4CCC5=CC(=O)C=C[C@]5(C)[C@@]4(F)[C@@H](O)C[C@]3(C)[C@]2(C(=O)CO)O1`: the Potency result in assay [1] and in assay [2] was “inactive” in each case.
Consider `O=C(O)c1ccc(-c2cc3cccnc3c(-c3ccc4nonc4c3)n2)cc1`, for which the Potency result in assay [1] and in assay [2] was “inactive” in each case.
In the case of `CN1CCN(CCOc2cc(OC3CCOCC3)c3c(Nc4c(Cl)ccc5c4OCO5)ncnc3c2)CC1`, the Potency result in assay [1] and in assay [2] was “inactive” in each case.
In the case of `O=c1c(-c2ccc(O)cc2)coc2cc(O)ccc12`, the Potency entry in assay [1], in assay [2] and in assay [3] was “inactive” each time.
Consider `COCCOC(=O)C1=C(C)NC2=C(C(=O)CC(c3ccccc3OC)C2)C1c1cccc(O)c1` (configuration not stated), for which the Potency entry in assay [1] and in assay [2] was “inactive” in each case. Moreover, in assay [3], the Potency is 10.7 µM (active).
As to `CC(C)(C)Cn1c(N)nc2ccc(-c3[nH]c(C(C)(C)C)nc3-c3ccc(F)cc3)nc21`, the Potency result in assay [1] and in assay [2] was “inactive” each time. For the same molecule, the Potency in assay [3] was 15.1 µM (active).
As to `CCCCCNC(=O)N1CCC(CN(Cc2ccc(Cl)cc2)Cc2ccc([N+](=O)[O-])s2)C1` (configuration not stated), the Potency entry in assay [1] and in assay [2] was “inactive” throughout. In addition, the Potency in assay [3] was 2.39 µM (active).
`COCCCCC(=NOCCN)c1ccc(C(F)(F)F)cc1`: the Potency entry in assay [1] and in assay [2] was “inactive” throughout.
